The subject of the experiment is H1299. Put plainly: difference in mean normalized H2B-mRuby nuclear fluorescence intensity relative to DMSO control (normalized intensity difference (DMSO = 0)); higher = stronger increase in transgene reporter fluorescence. The settings on record: 24 h. The procedure: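 Cancer cell lines stably expressing H2B-mRuby2 from a lentiviral PGK promoter were treated with each drug for 24 h and imaged on a Leica DMI8 (ex 541-551 / em 565-605 nm). Nuclei were segmented in CellProfiler. The value is the difference in mean per-nucleus normalized H2B-mRuby intensity versus DMSO-treated cells (about 3 repeats x 4 fields). Doxorubicin is itself fluorescent. Dasatinib is in nM.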

Molecules are shown by their SMILES.

Difference data for 8 compounds are collected here from the supplement of paper PMC11026393.

In the case of `O=C(Nc1ccc2[nH]nc(-c3ccncc3)c2c1)[C@@H]1CCN(CC(=O)N2CCN(c3ccc(-c4ncccn4)cc3)CC2)C1` (concentration unit: uM), the difference is, setting by setting: (concentration: 0.05) -0.0926; (concentration: 0.1) -0.0835; (concentration: 0.25) -0.13; (concentration: 1) -0.131; (concentration: 5) -0.0355.
With `O=C(NOC[C@H](O)CO)c1ccc(F)c(F)c1Nc1ccc(I)cc1F` (concentration unit: uM), the difference by setting is: (concentration: 0.05) -0.0791; (concentration: 0.1) -0.114; (concentration: 0.25) -0.172; (concentration: 1) -0.174; (concentration: 5) -0.199.
Turning to `CC(=O)c1c(C)c2cnc(Nc3ccc(N4CCNCC4)cn3)nc2n(C2CCCC2)c1=O` (concentration unit: uM), the difference (concentration: 0.1) is -0.156; the difference (concentration: 0.5) is -0.266; the difference (concentration: 1) is -0.19; the difference (concentration: 5) is -0.0957; the difference (concentration: 10) is -0.0594.
On to `CC[C@]1(O)C[C@H]2CN(CCc3c([nH]c4ccccc34)[C@@](C(=O)OC)(c3cc4c(cc3OC)N(C=O)[C@H]3[C@@](O)(C(=O)OC)[C@H](OC(C)=O)[C@]5(CC)C=CCN6CC[C@]43[C@@H]65)C2)C1` (concentration unit: nM), for which the difference reads like this: (concentration: 2.5) -0.165; (concentration: 10) -0.0783; (concentration: 25) -0.00792; (concentration: 100) -0.00267; (concentration: 250) -0.0899.
As for `CO[C@H]1/C=C\C=C(/C)C(=O)NC2=CC(=O)C(NCCN(C)C)=C(C[C@@H](C)C[C@H](OC)[C@H](O)[C@@H](C)/C=C(\C)[C@@H]1OC(N)=O)C2=O` (concentration unit: nM), the difference turned out to be 0.0988 (concentration: 5); 0.27 (concentration: 25); 0.565 (concentration: 50); 0.538 (concentration: 100); 0.571 (concentration: 500).
Turning to `CC(=O)O[C@H]1C(=O)[C@@]2(C)[C@H]([C@H](OC(=O)c3ccccc3)[C@]3(O)C[C@H](OC(=O)[C@H](O)[C@@H](NC(=O)c4ccccc4)c4ccccc4)C(C)=C1C3(C)C)[C@]1(OC(C)=O)CO[C@@H]1C[C@@H]2O` (concentration unit: nM), the difference (concentration: 10) is -0.0339; the difference (concentration: 25) was -0.0112; the difference (concentration: 50) is 0.134; the difference (concentration: 100) stood at 0.374; the difference (concentration: 1000) came to 0.566.
On to `COC(=O)c1ccc([C@H]2c3[nH]c4ccccc4c3C[C@H](C(=O)OC)N2C(=O)CCl)cc1` (concentration unit: nM), for which the difference runs as follows: (concentration: 25) 0.0419; (concentration: 100) 0.0844; (concentration: 250) 0.00407; (concentration: 500) 0.231; (concentration: 1000) 0.121.
With `Cc1nc(Nc2ncc(C(=O)Nc3c(C)cccc3Cl)s2)cc(N2CCN(CCO)CC2)n1` (concentration unit: nM), the difference is -0.00395 (concentration: 25); 0.0114 (concentration: 100); 0.0693 (concentration: 250); 0.167 (concentration: 1000); 0.163 (concentration: 2500).
